# NS1 function inh: blocks influenza NS1 protein function. AID 2326. 270,000 compounds, 0.4% hits. Potency, µM (titrated, usually from 46.1 µM), inactives show top-dose activity, positive = more growth; calls by dose curve; further: actives are rising curves; nearly all actives have a fitted effect of over 50% in size
#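 Recovery from NS1-induced slow growth read by OD600 in budding yeast switched to galactose assay medium (pH 6.0, -URA) at 1:100 dilution. Compound 23 nl per well; the matching strain lacking NS1 serves as control.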
# SARS PLP yeast: blocks SARS-CoV papain-like protease in a yeast assay | Potency, µM (series often up to 32.9 µM), for the others: at the highest dose activity, positive = growth rescue, usual class: activators | 330,000 compounds, 0.19% hits | S. cerevisiae expressing SARS-CoV PLpro, growth rescue | AID 485353; calls by dose curve; further: 0% is about no effect; nearly all actives have a fitted effect of over 55% in size
# Pf growth 48h: inhibits P. falciparum growth in the first generation, 48 h; 310,000 compounds, 5.9% hits; P. falciparum luciferase growth in erythrocytes, 48 h; Potency, µM (doses to about 28.7 µM), for the others: at the top dose activity change, negative = inhibition, actives largely listed as inhibitors; further: on the % scale 0 is the no-effect control and ±100 the full control effect
#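 Firefly luciferase activity from engineered P. falciparum reports growth; inhibitors lower the luminescent signal. Cultures contained 2% hematocrit erythrocytes at 0.1% final parasitemia.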
# Pf growth 96h: inhibits malaria parasite growth, 96 h | P. falciparum luciferase reporter growth, 96 h | Potency, µM (top dose mostly 28.7 µM), for the others: at the top dose activity change, negative = inhibition, hits mostly inhibitors | 320,000 compounds, 6.9% hits; further: on the % scale 0 is the no-effect control and ±100 the full control effect
#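 96 h incubation, 37 C, 5% CO2, of luciferase-reporter P. falciparum-infected RBCs (2% hematocrit, 0.05% parasitemia final) with test compounds; endpoint luminescence.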
# RE007 growth inh: less growth of the S. pombe RE007 Vpr strain; S. pombe RE007 Vpr strain, BacTiter-Glo ATP luminescence, 24 h; Potency, µM (highest dose often 92.2 µM), for inactives: at the top dose activity change, negative = less growth, usual class: inhibitors; 360,000 compounds, 0.21% hits; AID 651644; active means well fitted falling curve with a large enough effect; inconclusive means small, poorly fitted or top-dose-only effect; inactive means no such curve, though single readings can be large or run the other way; further: on the % scale 0 is the no-effect control and ±100 the full control effect; nearly all actives have a fitted effect of over 50% in size
#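 Fission yeast strain RE007, carrying one chromosomally integrated HIV-1 vpr copy, was seeded at OD 0.01 in PMG+AL medium with 23 nL pinned compound. After 24 h at 30 °C and 99% humidity, viability was read by BacTiter-Glo luminescence.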
# * = called active by the depositor; u = inconclusive; x = no result given; [ ] = remark or other dose. Shown are actives, neighbours in structure and some others; about 9.5% of the full set was active somewhere. Unless noted, the call rests on the fitted dose curve; in most records, active means well fitted inhibition curve with a large enough effect; inconclusive means small, poorly fitted or top-dose-only effect, or another doubt; inactive means no such curve, though single readings can be large or run the other way. Potency means the concentration at half of the fitted maximal effect.
SMILES,NS1 function inh,SARS PLP yeast,Pf growth 48h,Pf growth 96h,RE007 growth inh
Cc1[nH]n(-c2ccc([N+](=O)[O-])cc2)c(=O)c1C=NCCN1CCN(C(=O)c2ccc(Br)cc2)CC1,0%,-28%,-11%,6%,7.1µM*
COc1ccc(OC)c(C(c2nnnn2Cc2ccccc2)N2CCC(C(N)=O)CC2)c1 (stereo unspecified),-4%,7%,u,0%,-17%
Cn1c(SCc2ccccc2C#N)nnc1-c1ccncc1,u,16%,44%,0%,5%
CCN(CC)CCNC(=O)c1ccc(NC(=O)c2c(C)nn(-c3ccc(F)cc3)c2Cl)cc1,-10%,0%,u,-10%,-15%
CC1CCN(c2ccc(C=O)o2)CC1,2%,1%,-26%,0.23µM*,-13%
COCCCNC(=O)c1cc(-c2cccnc2)nc2ccccc12,6%,-2%,11%,u,4%
Cc1cc(OCC(=O)NCc2ccccn2)c2c(C)cc(=O)oc2c1,5%,7%,1%,22%,-3%
O=C(c1cc(C(=O)NCc2ccc(Cl)cc2)c(=O)n(Cc2ccc(Cl)cc2)c1)c1cc(F)ccc1O,5%,-21%,2.9µM*,1.5µM*,-10%
O=C(NN=C1CCCC1)c1cc(Br)ccc1O,-26%,-3%,28%,u,-8%
Cc1ccc(C(=O)NCC(=O)OCC(=O)c2ccc(Br)s2)cc1,x,6%,-9%,35%,1%
COc1ccc(NC(=O)CCN2CCN(c3ccccc3F)CC2)c(OC)c1,6%,x,u,10µM*,-12%
O=c1ccc(-c2ccccc2)no1,2%,0%,u,u,-10%
Cc1nc2ccccc2c2c(N)c3ccccc3n12,x,0%,u,8.3µM*,u
CCOc1cc(N2CCOCC2)c(OCC)cc1NC(=O)COC(=O)c1ccccc1C,28%,27%,u,u,-1%
CC(C)NS(=O)(=O)c1ccc(NC(=O)C(C)OC(=O)C2CCC2)cc1 (stereo unspecified),x,-5%,-7%,8%,-12%
COc1cc(NC(=O)c2cc(-c3ccco3)on2)cc(OC)c1OC,-22%,-8%,-5%,u,-5%
COc1ccc(-c2ccc(OC)c([C@H]3[C@@H]4C=CCC[C@@]4(C)C(=O)N3Cc3ccccc3)c2)cc1OC,13%,-4%,8.3µM*,12µM*,-4%
O=C(O)COc1ccccc1/C=N/NC(=O)CSc1nc2ccccc2n1Cc1ccc(Cl)cc1,15%,2%,15µM*,u,17%
CCC(=O)N1CCc2cc(Br)cc(S(=O)(=O)N3CCC(C(=O)NC(C)(C)C)CC3)c21,-4%,-1%,u,34%,2%
Cc1cc(OCC(=O)Nc2ccccc2N2CCCCC2)ccc1C(C)C,x,-1%,u,10µM*,2%
O=C(CC1C=CCC1)Nc1ccccc1 (stereo unspecified),x,x,x,x,-6%
O=[N+]([O-])c1ccc(NC(=S)N2CCN(c3ccccc3)CC2)cc1,-9%,-26%,14%,16%,4%
O=C(O)CCc1ccc(-c2ccccc2)[nH]1,-5%,x,x,x,x
CCc1[nH]nc2c1C(c1ccsc1)C(C#N)=C(N)O2 (stereo unspecified),-13%,-40%,4%,10µM*,u
O=[N+]([O-])c1cc2cccnc2c2ncccc12,-5%,-3%,4.7µM*,9.3µM*,-16%
O=C(C1CCC(C(=O)N2CCc3ccccc32)CC1)N1CCc2ccccc21 (stereo unspecified),2%,3%,2%,8.3µM*,-1%
Nc1nc(CSc2nnnn2-c2ccccc2)nc(N2CCCc3ccccc32)n1,-61%,-3%,10µM*,x,-5%
CCn1c(NC(C)=O)nc2ccccc21,6%,-12%,19%,u,-23%

# From PubChem
